# According to PubChem BioAssay:
# For part of these data: Entries with a potency or affinity are not part of this list. The source made the active and inactive calls.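 How the source made its calls, unless noted: active means at least 20% inhibition of 6-phosphogluconate dehydrogenase activity; inactive means the rest.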
# Legend:
# [1] = polyglutamine-triggered caspase-3 activation inhibitors, cell-based (AID 1583); settings: polyglutamine-induced caspase-3 activation, cell assay; stronger effect = higher value;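 tested at 10 µM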
# [2] = suppressors of polyQ aggregation in yeast, 75Q-TubU reporter (AID 1593); settings: Yeast 75Q polyglutamine aggregation reporter
# [3] = rescue of polyQ-huntingtin neuronal dysfunction in worms, whole organism, C. elegans mechanosensory neurons, N-terminal huntingtin (AID 1599); settings: touch response, stronger effect = higher value
# [4] = inhibitors of mitochondrial cytochrome c release, biochemical, purified mitochondria (AID 1603); settings: stronger effect = lower value;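 further: mouse liver mitochondria challenged with calcium chloride; signal normalized to the plate average as 100%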
# [5] = inhibitors of polyQ protein aggregation (AID 1604); settings: polyglutamine-induced protein aggregation inhibition assay; stronger effect = higher value; tested at 2.5 µM
# [6] = enhancers of glutamate uptake in motor neurons, MN-1 cell line (AID 1612); settings: MN-1 motor neuron cells, stronger effect = higher value;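 further: tested at 1 µM final; 0% = mean of DMSO vehicle wells on each plate; positive means more glutamate uptake than control and negative means less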
# [7] = suppressors of polyglutamine aggregation in yeast, 75Q-TubH (AID 1616); settings: S. cerevisiae 75Q-TubH polyglutamine aggregation suppression; stronger effect = higher value
# [8] = liver-stage malaria parasite growth inhibition, primary screen, cell-based, HepG2, luciferase luminescence, HepG2 viability (AID 624349; in the data active means parasite load remaining mostly below about 12%, no sharp cut-off; inactive means mostly above about 10%;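 further: 100% = mean of DMSO negative control wells on the same plate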); settings: P. berghei liver stage in HepG2, luciferase luminescence, concentration not given here; parasite load remaining: stronger effect = lower value; viability: measured here: HepG2 viability without parasites
# [9] = target: 6-phosphogluconate dehydrogenase, decarboxylating (Homo sapiens) (UniProt P52209); assay: 6PGD enzyme inhibitors, primary screen, biochemical, human, recombinant enzyme, NADPH absorbance (AID 1159550); settings: recombinant 6PGD, NADPH absorbance 341 nm; at 10 µM; stronger effect = higher value
# [10] = differential killing of epithelial or mesenchymal cells, primary screen, imaging, PC-3E GFP, TEM4-18 mCherry, co-culture (AID 1345086;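 active means compounds killing one labelled cell type while sparing the other, by normalised counts and ratio limits, not self-fluorescent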;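 on all read-outs here: cells exposed to compound for 72 h before imaging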;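 on red/green cell ratio (normalised): normalised mesenchymal count divided by normalised epithelial count so high means epithelial killing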); settings: imaging cell counts, at 1 µM; for red/green cell ratio (normalised): actives lie on both sides, counts scaled to control wells, 1 = unselective
# [11] = target: Mitogen-activated protein kinase 7 (Homo sapiens) (UniProt Q13164); assay: ERK5 transactivation activators in reporter cells, primary screen, cell-based, HTS (AID 1508626;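 active means luciferase signal above three times the same-plate solvent-only control wells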;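 further: luciferase driven by Gal4-ERK5 fusion binding five Gal4 sites before minimal TATA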); settings: HeLa Gal4-ERK5 transactivation, 18 h, at 5 µM, stronger effect = higher value
# [12] = measured here: epithelial PC-3E GFP cell survival
# [13] = measured here: mesenchymal TEM4-18 mCherry cell survival
# Mitogen-activated protein kinase 7 (Homo sapiens), sequence (Q13164 whole entry, looked up, the tested form may be a part): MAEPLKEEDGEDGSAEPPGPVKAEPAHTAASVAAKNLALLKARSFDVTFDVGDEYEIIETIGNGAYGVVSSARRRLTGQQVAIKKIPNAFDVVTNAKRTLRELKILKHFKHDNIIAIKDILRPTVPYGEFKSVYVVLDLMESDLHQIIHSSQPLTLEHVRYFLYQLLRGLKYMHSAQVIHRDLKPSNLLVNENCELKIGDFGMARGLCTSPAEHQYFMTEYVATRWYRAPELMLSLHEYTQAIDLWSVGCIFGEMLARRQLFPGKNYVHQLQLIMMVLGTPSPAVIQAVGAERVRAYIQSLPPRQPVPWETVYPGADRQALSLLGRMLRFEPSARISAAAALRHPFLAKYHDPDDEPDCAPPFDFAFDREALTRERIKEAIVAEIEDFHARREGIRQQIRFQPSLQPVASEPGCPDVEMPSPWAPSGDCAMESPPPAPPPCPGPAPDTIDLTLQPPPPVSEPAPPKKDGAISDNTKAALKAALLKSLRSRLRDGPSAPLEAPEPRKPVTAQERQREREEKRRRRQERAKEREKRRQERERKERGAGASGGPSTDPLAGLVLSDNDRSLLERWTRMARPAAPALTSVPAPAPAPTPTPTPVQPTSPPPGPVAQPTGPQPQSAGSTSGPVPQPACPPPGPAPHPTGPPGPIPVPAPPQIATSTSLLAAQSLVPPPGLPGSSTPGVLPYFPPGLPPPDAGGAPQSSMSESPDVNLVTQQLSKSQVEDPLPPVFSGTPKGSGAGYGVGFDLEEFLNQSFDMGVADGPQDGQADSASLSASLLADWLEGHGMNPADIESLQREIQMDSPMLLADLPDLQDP
# 6-phosphogluconate dehydrogenase, decarboxylating (Homo sapiens), sequence (P52209 whole entry, looked up): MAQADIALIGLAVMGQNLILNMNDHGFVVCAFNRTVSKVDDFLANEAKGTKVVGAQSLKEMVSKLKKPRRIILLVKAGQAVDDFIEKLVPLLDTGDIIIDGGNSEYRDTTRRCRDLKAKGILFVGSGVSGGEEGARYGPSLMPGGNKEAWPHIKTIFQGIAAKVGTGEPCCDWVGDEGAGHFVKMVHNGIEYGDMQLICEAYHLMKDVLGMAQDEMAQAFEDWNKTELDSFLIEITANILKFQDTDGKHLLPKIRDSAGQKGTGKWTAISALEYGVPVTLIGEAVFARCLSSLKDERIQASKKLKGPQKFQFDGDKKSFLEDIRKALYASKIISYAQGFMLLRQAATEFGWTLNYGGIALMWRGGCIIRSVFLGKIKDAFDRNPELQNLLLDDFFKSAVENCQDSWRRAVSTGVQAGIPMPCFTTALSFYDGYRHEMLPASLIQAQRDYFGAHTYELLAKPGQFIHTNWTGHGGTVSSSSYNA
SMILES,inhibition [1],score [2],rescue above control [3],cytochrome c release ratio [4],inhibition of aggregation [5],glutamate uptake change [6],aggregation suppression score [7],parasite load remaining [8],viability [8],inhibition [9],red/green cell ratio (normalised) [10],"normalised cell number [10, 12]","normalised cell number [10, 13]",luciferase signal [11]
O=C(O)c1cc(=O)c2cccc(O)c2[nH]1,-21.7%,0.98,-4.01,1.01,57.7%,9.13%,1.12,174% (inactive),71.4%,4.89% (inactive),1.29 (inactive),0.88,1.13,100 AU (inactive)
COC1=CC(=O)C=C(OC)C1=O,,,,,,,,122% (inactive),94.3%,1.73% (inactive),0.91 (inactive),0.92,0.84,112 AU (inactive)
NC1(C(=O)O)CCCC1,20.1%,1.21,-10.9,4.67,81.6%,2.91%,1.57,96.4% (inactive),69.9%,-12.6% (inactive),0.86 (inactive),1.24,1.06,76 AU (inactive)
O=C(/C=C/c1ccccc1)c1ccc(O[C@@H]2O[C@H](CO)[C@@H](O)[C@H](O)[C@H]2O)cc1O,,,,,,,,121% (inactive),96.4%,4.22% (inactive),1 (inactive),0.9,0.9,76 AU (inactive)
NC1=NCCN1CC(=O)O,26.8%,1.43,1.68,1.01,80.3%,12.9%,0.99,89.9% (inactive),69.9%,-2.27% (inactive),0.92 (inactive),1.1,1.01,48 AU (inactive)
CC(=O)O[C@H]1C[C@@H](OC(C)=O)C(C)(C)C2CC(=O)[C@]3(C)C(CC[C@@]4(C)[C@H](c5ccoc5)OC(=O)[C@H]5O[C@]543)[C@]21C (some centres undefined),,,,,,,,,,6.24% (inactive),0.93 (inactive),0.94,0.87,16 AU (inactive)
CON,-5.62%,1.4,-6.41,0.58,-9.7%,19.3%,1.29,,,3.11% (inactive),1.03 (inactive),1.15,1.18,124 AU (inactive)
CC(=O)c1c(O)c(C)c(O)c2c1OC1=CC(=O)C(C(C)=O)C(=O)C12C (centres undefined),59.1%,0.79,1.6,0.98,-17%,-5.26%,0.354,,,-11.1% (inactive),0.89 (inactive),1.06,0.94,80 AU (inactive)
COc1c(OC)c2occc2c2oc(=O)ccc12,-21%,0.45,5.04,1,42.9%,-3.15%,0.328,,,-3.21% (inactive),0.97 (inactive),1.12,1.08,28 AU (inactive)
COC(=O)c1c(OC)cc2c(c1C)Oc1c(Cl)c(O)c(Cl)c(C)c1C(=O)O2,,,,,,,,,,-6.18% (inactive),1.02 (inactive),1.07,1.1,56 AU (inactive)
C=C[C@@](C)(O)CCC1C(=C)CCC2[C@@](C)(CO)CCC[C@]12C (some centres undefined),,,,,,,,,,4.45% (inactive),0.89 (inactive),1.15,1.03,36 AU (inactive)
COc1c2ccoc2cc2oc(C)cc(=O)c12,,,,,,,,,,12.5% (inactive),0.91 (inactive),1.19,1.08,52 AU (inactive)
C=NC(C(=O)NC1C(=O)N2C1SC(C)(C)C2C(=O)O)c1ccccc1 (centres undefined),15.2%,0.85,-2.5,0.48,82%,4.77%,0.649,130% (inactive),74.4%,-2.44% (inactive),1.12 (inactive),0.88,0.99,
N#Cc1ccc2c(c1)N(CCCN1CCC(O)CC1)c1ccccc1S2,-41.8%,1.21,2.76,0.74,41.2%,8.34%,1.12,134% (inactive),87.2%,-2.33% (inactive),1.05 (inactive),0.87,0.92,96 AU (inactive)
CCC(C(N)=O)c1ccccc1 (centres undefined),,,,,,,,,,-20.8% (inactive),0.96 (inactive),1.17,1.12,68 AU (inactive)
